# Cy5 interf NS3h = enhances or quenches Cy5 fluorescence in NS3h assay | Cy5-dT15 DNA with NS3h, fluorescence interference; actives lie on both sides; signal over control mean, under 1 quenches | fluorescence interference ratio at 100 µM | 16,000 compounds, 6% hits;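 active = compound fluorescence over control fluorescence at most 0.8, a quencher, or at least a set upper limit, an enhancer; inactive = ratio between 0.8 and the set upper limit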
# HCV NS3h FP = hepatitis C NS3 helicase inhibition, primary screen; NS3h Cy5-dT15 DNA binding, fluorescence polarization; inhibition, % at 100 µM; 16,000 compounds, 1.6% hits; AID 687043;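 active = inhibition above the average over every tested compound plus 3 SD, cut at about 40% in these data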
# HCV NS3h conf = confirmation of hepatitis C virus NS3 helicase inhibitors; AID 720485; 240 compounds, 20% hits; NS3h binding to Cy5-dT15 DNA, fluorescence polarization; inhibition, % at 100 µM; shares compounds with HCV NS3h FP;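 active = percent inhibition of 50% or more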
# SSB-DNA FP CB = counter-screen for HCV NS3 helicase inhibitors: E. coli SSB binding. shares compounds with HCV NS3h FP. E. coli SSB binding Cy5-dT15, fluorescence polarization. inhibition, % at 100 µM. 240 compounds, 40% hits. AID 720486;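 active = inhibition of at least 50%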;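 also: displacers lower Cy5 polarization so higher inhibition means more SSB displaced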
# Target sequence (P0AGE0 whole entry, looked up): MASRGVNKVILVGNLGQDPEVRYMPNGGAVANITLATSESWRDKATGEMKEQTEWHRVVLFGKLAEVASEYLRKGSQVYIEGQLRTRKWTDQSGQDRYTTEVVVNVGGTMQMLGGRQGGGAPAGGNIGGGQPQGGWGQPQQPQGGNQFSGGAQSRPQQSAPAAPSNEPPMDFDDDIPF
# Cy5 SSB fluor CB = Cy5 fluorescence interference in NS3h counter-screen; AID 720487; 240 compounds, 8% hits; fluorescence interference ratio at 100 µM; shares compounds with HCV NS3h FP; Cy5-dT15/E. coli SSB fluorescence interference; actives lie on both sides;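 active = fluorescence interference ratio at or above 1.2, signal boosting, or at or below 0.8, signal quenching; inactive = ratio between 0.8 and 1.2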
# Cy5 fluor confirm = Cy5 fluorescence interference, confirmation counter-screen; fluorescence interference ratio at 100 µM, hits read low; AID 720489; 240 compounds, 44% hits; Cy5-dT15 DNA/NS3h fluorescence interference counterscreen; shares compounds with HCV NS3h FP;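 active = fluorescence interference ratio at or below 0.8 quencher or at or above a set limitenhancer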
# Numbers stand for hits; n = inactive; x = no result given. Compounds with a hit are over-represented: about 6.8% of the library has one in this group of screens.
SMILES,Cy5 interf NS3h,HCV NS3h FP,HCV NS3h conf,SSB-DNA FP CB,Cy5 SSB fluor CB,Cy5 fluor confirm
Cc1ccc(N2C(=O)CC(N3CCSCC3)C2=O)cc1 (stereo unspecified),n,n,x,x,x,x
CC(=O)Oc1cccc(N2C(=O)c3ccc(C(=O)c4ccc5c(c4)C(=O)N(c4cccc(OC(C)=O)c4)C5=O)cc3C2=O)c1,n,40.7,n,n,n,n
Cc1c(C(=O)O/N=C(/N)c2ccccn2)cccc1[N+](=O)[O-],n,n,x,x,x,x
O=C(Nc1ccc(Cl)cc1)c1ccc(N2CCCCCC2)c([N+](=O)[O-])c1,n,n,x,x,x,x
O=C(O)c1ccc(-c2c(Cl)cc([N+](=O)[O-])cc2Cl)o1,n,n,x,x,x,x
COc1ccc(C2=C/C(=C/c3ccc(Cl)cc3)C(=O)O2)cc1OC,n,n,x,x,x,x
CN(C)c1ccc(/C=N\NC(=O)C(O)(c2ccccc2)c2ccccc2)o1,n,n,x,x,x,x
COc1cccc(/C=C2/SC(N)=NC2=O)c1,1.28,52.6,n,n,n,n
Cc1cc(C)c(N2C(=O)NC(=O)/C(=C/c3ccc([N+](=O)[O-])o3)C2=O)c(C)c1,n,52,n,94,n,0.75
Cc1ccc(NC(=NS(=O)(=O)c2ccccc2)Nc2nc(C)cc(C)n2)cc1,n,n,x,x,x,x
Cc1ccc([N+](=O)[O-])cc1-c1ccc(/C=C2\C(=O)NC(=O)N(c3ccc(Cl)cc3)C2=O)o1,1.3,n,x,x,x,x
COc1ccc(/C=C/C(=O)NCC2CCCO2)cc1Br (stereo unspecified),n,n,x,x,x,x
CC1(C)CC(=O)C=C(Nc2ccc(NC3=CC(=O)CC(C)(C)C3)cc2)C1,n,44,n,n,n,0.8
CN(C1=NC(=O)S/C1=C\c1ccc([N+](=O)[O-])cc1)c1ccc(O)cc1,n,n,x,x,x,x
COc1cc(OC)c(OC)cc1/C=C1/C(=O)NC(=O)N(c2ccccc2)C1=O,1.21,43.5,n,n,n,n
COC(=O)C1=C(C)NC2=C(C(=O)c3ccccc32)C1c1ccccc1OCc1ccc(Br)cc1 (stereo unspecified),n,n,x,x,x,x
O=C(Nc1ccccc1)c1ccc(NS(=O)(=O)c2ccccc2)cc1,n,n,x,x,x,x
COc1cc(OC)c(C=C2C(=O)NC(=S)NC2=O)cc1Br,n,59,n,n,n,n
O=C1C(=Cc2ccccc2)C(=O)c2ccccc21,n,46.2,n,n,n,0.777
CCc1nc(C)cn1S(=O)(=O)c1ccc(Cl)c([N+](=O)[O-])c1,n,n,x,x,x,x
COc1ccc(N(CC(=O)Nc2cc(C)ccc2C)S(=O)(=O)c2ccc(C)cc2)cc1,n,n,x,x,x,x
COc1cccc(/C=C2/C(=O)NC(=O)N(c3cc(C)cc(C)c3)C2=O)c1O,n,n,x,x,x,x
C=CCOc1ccccc1/C=C1/C(=O)ON=C1c1ccc(Cl)cc1,n,53,n,n,n,n
Cc1cccc(NC(=O)CSc2nsc(SCC(=O)Nc3cccc(C)c3)n2)c1,n,n,x,x,x,x
CCN(C)c1ccc(C=C2C(=O)NC(=O)NC2=O)cc1,1.86,91.6,111.3,95.1,1.49,2.2
SMILES,Cy5 interf NS3h,HCV NS3h FP,HCV NS3h conf,SSB-DNA FP CB,Cy5 SSB fluor CB,Cy5 fluor confirm
Cc1ccc(-n2c(-c3ccccc3F)nc3c(cnn3-c3ccccc3)c2=O)cc1,n,41,n,n,n,0.77
O=Cc1ccc(OCc2ccc([N+](=O)[O-])cc2)cc1,0.594,48.6,n,n,n,0.702
O=C(Nc1ccc(Cl)c(Cl)c1)c1ccc2c(c1)OCCO2,n,n,n,n,n,n
CSc1ccccc1N1C(=O)C2CC(C)=C(C)CC2C1=O (stereo unspecified),n,n,x,x,x,x
CCOC(=O)CNC(c1ccccc1)c1cc(Br)ccc1N (stereo unspecified),n,n,x,x,x,x
CCOC(=O)CCc1c(C)nc2cc(-c3cccc(F)c3)[nH]n2c1=O,n,n,x,x,x,x
Cc1ccccc1OCCc1c(C)n[nH]c1C,n,n,x,x,x,x
Cc1ccc(S(=O)(=O)N(CC(C)C)CC(C)C)cc1,n,n,x,x,x,x
CCCCC/C=C/C(=O)Nc1cccc2ccccc12,n,n,x,x,x,x
CCOC(=O)c1ccc(NC(=O)CN(c2ccc(C)cc2)S(C)(=O)=O)cc1,n,n,x,x,x,x
NC1=NC(=O)/C(=C/c2cccc(Oc3ccccc3)c2)S1,n,n,x,x,x,x
O=C1NC(=S)N/C1=C/c1ccc(OCc2cccc(C(=O)O)c2)cc1,n,62,n,n,n,0.77
CC1(C)CC(=O)C2=C(C1)OC(N)=C(C#N)C2c1cn(-c2ccccc2)nc1-c1ccc(Cl)cc1 (stereo unspecified),n,n,x,x,x,x
COc1ccc(C2C(=C(O)c3ccccc3)C(=O)C(=O)N2c2cccc(C)n2)cc1 (stereo unspecified),n,n,x,x,x,x
COc1cc(/C=C2\C(=O)NN(c3ccccc3)C2=O)cc(Br)c1OCC(=O)O,n,n,x,x,x,x
CC(=O)COc1ccc2c(oc(=O)c3ccccc32)c1C,n,n,n,n,n,0.71
Cc1ccc(C(=O)CSc2nc3ccccc3c(=O)n2-c2ccccc2)cc1,n,n,x,x,x,x
CN=C(NOCc1ccccc1)c1nonc1N,n,n,x,x,x,x
C=CCc1c(C)nc2c(C)c(-c3ccc(C)cc3)[nH]n2c1=O,n,n,x,x,x,x
COc1ccc(C2=NN(c3ccc(C=O)cc3)C(c3ccc(F)cc3)C2)cc1 (stereo unspecified),n,n,x,x,x,x
CN(C)/C=C/C=C/C=C1\CCC/C(=C\C=C\N(C)C)C1=O,n,55.2,n,109.7,n,n
Cc1ccc(N2C(=O)NC(=O)/C(=C\c3ccsc3)C2=O)cc1,1.23,55.4,n,n,n,0.736
COc1ccc(NC(=O)CN(c2ccc(OC)cc2)S(C)(=O)=O)cc1,n,n,x,x,x,x
O=C1/C(=C\c2ccc(N3N=C(c4ccccc4)CC3c3ccccc3)cc2)SC(=S)N1C1CCS(=O)(=O)C1 (stereo unspecified),1.2,53,n,n,n,n
O=C(/C=C/c1c[nH]c2ccccc12)c1ccc([N+](=O)[O-])cc1,n,43,n,n,n,n
SMILES,Cy5 interf NS3h,HCV NS3h FP,HCV NS3h conf,SSB-DNA FP CB,Cy5 SSB fluor CB,Cy5 fluor confirm
N#CC1=C(S)NC(=O)C(C#N)C12CCCCC2 (stereo unspecified),n,43.6,n,n,n,n
CCOc1ccc(-n2nc3ccc(NC(=S)NC(=O)c4ccco4)cc3n2)cc1,n,n,x,x,x,x
O=C(C=C(O)c1ccc(F)cc1)C(F)(F)F,n,n,x,x,x,x
CN(C)c1ccc(/C=C2\C(=O)NC(=S)N(c3ccc(Br)cc3)C2=O)cc1,1.27,63.7,n,96.4,1.23,n
CCOc1ccc(NC2=C(Cl)C(=O)N(c3ccccc3)C2=O)cc1,n,n,x,x,x,x
Cc1ccccc1N1C(=O)NC(=O)/C(=C\c2ccc(OCc3cccc(C(=O)O)c3)cc2)C1=O,n,42,n,68,n,0.8
COc1ccc(N2C(=O)NC(=O)/C(=C\c3cc(OC)c(OC)cc3OC)C2=O)cc1,n,n,x,x,x,x
O=C(NC(=S)Nc1ccc(S(=O)(=O)Nc2nccs2)cc1)c1sc2ccccc2c1Cl,n,n,x,x,x,x
COc1ccc(OCC(=O)Nc2cccc(C(C)=O)c2)cc1,n,n,x,x,x,x
CCCCOc1ccc(NC(=O)CSc2nnc(-c3cccc(F)c3)n2-c2ccccc2)cc1,n,n,x,x,x,x
COC(=O)C1=C(C)N=c2s/c(=C\c3ccc(-c4ccc(OC)cc4[N+](=O)[O-])o3)c(=O)n2C1c1ccccc1 (stereo unspecified),n,n,x,x,x,x

# Compound activity from PubChem.
